Screening results as filed in PubChem.
FLuc modulator: inhibits or activates purified firefly luciferase, miR-21 counter-screen | purified FLuc, Km substrates, luminescence inhibition | Potency, µM (top dose mostly 57.5 µM), for inactives: top-dose activity change, negative = inhibition, actives largely listed as inhibitors | hit rate 6.9% among 360,000 | AID 588342;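 note: plate controls were vehicle for no effect and reference inhibitor for full effect; nearly all actives have a fitted effect of over 55% in size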
Target sequence (P08659 whole entry, looked up): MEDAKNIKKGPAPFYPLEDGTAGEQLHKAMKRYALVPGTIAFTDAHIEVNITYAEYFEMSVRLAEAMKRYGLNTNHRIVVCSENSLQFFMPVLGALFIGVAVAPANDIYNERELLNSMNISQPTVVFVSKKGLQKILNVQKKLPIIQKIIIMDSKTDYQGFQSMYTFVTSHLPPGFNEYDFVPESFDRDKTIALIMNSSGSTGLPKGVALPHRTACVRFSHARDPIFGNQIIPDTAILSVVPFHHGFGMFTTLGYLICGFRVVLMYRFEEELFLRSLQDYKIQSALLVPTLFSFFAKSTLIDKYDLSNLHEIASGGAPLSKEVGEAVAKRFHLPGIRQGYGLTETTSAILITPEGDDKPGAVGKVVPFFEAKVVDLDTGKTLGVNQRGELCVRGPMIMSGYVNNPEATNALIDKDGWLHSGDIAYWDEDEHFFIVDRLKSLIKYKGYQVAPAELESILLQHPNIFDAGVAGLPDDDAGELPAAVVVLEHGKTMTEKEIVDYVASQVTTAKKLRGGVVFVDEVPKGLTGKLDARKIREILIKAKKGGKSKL
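Purified P. pyralis luciferase, 10 nM final, with Km-level 10 uM D-luciferin and 10 uM ATP in 50 mM Tris acetate pH 7.5, 10 mM Mg acetate, 0.01% Tween-20, 0.05% BSA; 6-point qHTS titration about 60 µM downward; luminescence read.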
SMN2 splice enh: enhancers of SMN2 splice variant expression; AID 1458; hit rate 2.8% among 210,000; Potency, µM (top dose mostly 46.1 µM), for inactives: top-dose activity change, positive = activation, hits mostly activators; HEK293 SMN2-luciferase splicing reporter, luminescence, 30-36 h; note: % of control where 0% means no effect; nearly all actives have a fitted effect of over 55% in size
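HEK293 cells carry an SMN2 […]–luciferase reporter in which exon 7 inclusion puts luciferase in frame. Cells were plated 10-12 h before compound addition, then incubated 30-36 h at 37C. ONE-Glo luminescence was read; sodium butyrate at 4.5 mM final served as control.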
Luc counter: blocks Kinase-Glo luciferase, a counter-screen artifact; Q27757; Kinase-Glo luciferase, ATP luminescence, 8 min; Potency, µM (highest dose often 38.3 µM), for the others: top-dose activity change, negative = inhibition, usual class: inhibitors; hit rate 0.28% among 200,000; AID 1379; note: % is set by controls: 0 for no effect and ±100 for the full control effect; nearly all actives have a fitted effect of over 60% in size
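Substrate mix (final 50 mM imidazole pH 7.2, 50 mM KCl, 7 mM MgCl2, 10 uM ATP, 0.01% Tween 20, 0.05% BSA) plus pin-tool compound, then Kinase-Glo detection mix; 8 min ambient, luminescence read.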
Rab9 promoter act: activates the Rab9 promoter | Huh7 Rab9 promoter-luciferase reporter, luminescence, 24 h | Potency, µM (highest dose often 9.22 µM), for the others: top-dose activation, negative = inhibition, most hits filed as activators | hit rate 2.8% among 320,000 | AID 485297; note: % of control where 0% means no effect; nearly all actives have a fitted effect of over 60% in size
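Huh7 reporter line, Rab9 promoter upstream of luciferase. Compound exposure 24 h at 37 °C in reduced-serum medium with 10% FBS. Read-out: luminescence.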
ELG1 genotoxic: genotoxicity induction in ELG1-luciferase HEK293T cells; Potency, µM (series often up to 46 µM), for the others: top-dose activity change, positive = activation, usual class: activators; hit rate 1.3% among 330,000; HEK293T ELG1-luciferase reporter, luminescence, 16 h; note: % of control where 0% means no effect; nearly all actives have a fitted effect of over 60% in size
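HEK293T cells expressing luciferase-tagged ELG1 were exposed to compound or DMSO vehicle for 16 hr at 37 °C and 5% CO2. Luciferase activity was then measured with ONE-Glo after 30 min at room temperature.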
NPC1 promoter act: activates the NPC1 promoter; Huh7 NPC1 promoter luciferase reporter, 24 h; Potency, µM (series often up to 9.22 µM), inactives show top-dose activation, hits mostly activators; hit rate 2.4% among 320,000; note: % of control where 0% means no effect; nearly all actives have a fitted effect of over 60% in size
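Huh7 cells stably carrying NPC1 promoter–luciferase, plated in Opti-MEM with 10% FBS for 2 h, were exposed to compound in DMSO for 24 h at 37 °C; luciferase reagent was added for 10 min and luminescence read.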
* hit, by the source's call; ? = inconclusive; / = not tested or not shown; [ ] = remark or other dose. An excerpt weighted towards active compounds, which were near 7.3% of everything screened. Calls come from the whole dose curve; as a rule, active = well fitted curve in the direction sought with a large enough effect; inconclusive = small, poorly fitted or top-dose-only effect, or another doubt; inactive = no such curve, though single readings can be large; an effect the other way counts as inactive or inconclusive. Potency is the fitted concentration of half-maximal effect.

SMILES	FLuc modulator	SMN2 splice enh	Luc counter	Rab9 promoter act	ELG1 genotoxic	NPC1 promoter act
O=C1c2ccccc2C(=O)N1CCOc1ccccc1Cl	-1%	/	/	-1%	0%	-2%
O=C(N1CCOCC1)C1(c2ccccc2)CCCCC1	2%	32µM*	0%	-10%	1%	0%
COc1ccc(C(=O)Cc2ccc3c(c2)OCO3)c(O)c1	2.7µM*	5.6µM*	-5%	4µM*	?	2.8µM*
CC(=O)N1c2ccc(S(=O)(=O)N3CCC(C(=O)N4CCN(c5cc(Cl)ccc5C)CC4)CC3)cc2CC1C (centres undefined)	-2%	/	/	-5%	-13%	-6%
Cc1nnc(SCc2cnc(-c3ccccc3)o2)[nH]c1=O	2%	-11%	2%	0%	-3%	0%
CN(C)c1ccc(CN(C(=O)c2cc3ccccc3oc2=O)C2CCS(=O)(=O)C2)cc1 (centres undefined)	12µM*	/	/	?	?	2.8µM*
CCOC(=O)c1c(C)oc2nc(C)nc(N3CCN(c4cc(Cl)ccc4C)CC3)c12	-1%	/	/	/	/	/
Cc1ccc2oc(-c3ccc(C)c(NC(=O)c4ccc(C(C)(C)C)cc4)c3)nc2c1	-15%	-16%	/	/	/	/
Cc1sc2ncnc(NCC(O)c3ccccc3)c2c1C (centres undefined)	19µM*	/	/	-10%	-9%	-1%
Cc1ccc(Cl)cc1NC(=O)COC(=O)C1CCCC1	3%	-16%	2%	-2%	3%	3%
CN(Cc1ccccc1)C(=O)COC(=O)c1ccc(Br)c(S(=O)(=O)N2CCOCC2)c1	/	/	/	/	0%	/
Fc1ccc(-c2cn3cc(Cc4ccc(Cl)cc4)sc3n2)cc1	3µM*	3.2µM*	/	/	/	/
CCN(CC)C(=O)CSc1nnc2nnc3cc(Cl)ccc3n12	0%	/	/	-2%	-5%	1%
Cc1cc2nc(-c3cccc(NC(=O)COc4ccc(Cl)c(C)c4)c3)oc2cc1C	1.9µM*	/	/	/	/	/
COc1ccc(-n2nc3cc(C)c(NC(C)=O)cc3n2)cc1	0.6µM*	1.6µM*	-2%	0.32µM*	?	0.32µM*
COCCNC(=O)c1nc2ccccc2s1	17µM*	14%	-2%	26%	16%	0%
O=C(CC(Nc1ccc(Cl)cc1Cl)C(=O)O)c1ccccc1 (centres undefined)	2.7µM*	/	/	10%	6.5µM*	6%
Cn1c(-c2ccc(CN3CCCCC3)o2)nc2ccccc21	15µM*	13µM*	-8%	?	?	?
CC(C)(C)c1ccc(C(=O)Nc2ccc(CC(=O)O)cc2)o1	4.3µM*	-28%	-3%	-19%	-7%	-15%
O=C(Nc1ccccc1)Nc1ccc(-n2ccc(C(F)(F)F)n2)cc1	4.3µM*	/	/	1.8µM*	?	2.8µM*
COc1ccc(NC(=O)N2CCC3(CC2)CCN(C(=O)c2cc(C(F)(F)F)cc(C(F)(F)F)c2)CC3)cc1	/	-5%	-1%	/	/	/
CCCCc1ccc(NC(=S)N2CCCC(C)C2)cc1 (centres undefined)	13µM*	14%	2%	16%	11%	8%
N/C(=N\OC(=O)C12CC3CC(CC(C3)C1)C2)c1ccccc1	4.8µM*	1%	-5%	1%	11%	16%
COc1ccc(NC(=O)c2ccco2)cc1NC(=O)c1ccc(Br)o1	-1%	-32%	0%	-5%	4%	-3%
Cc1cccc(-n2c(C)cc(/C=C3/C(=N)N4C(c5ccccc5)=CSC4=NC3=O)c2C)c1	-13%	-21%	0%	0%	-3%	0%
Cc1ccc(-c2cc(-c3n[nH]c(=S)o3)c3ccccc3n2)cc1	19µM*	-63%	2%	-8%	-10%	-8%
COc1ccccc1N1CCN(/N=C\c2cccnc2)CC1	-18%	/	/	4%	5%	-3%
Cc1cc(C)c(S(=O)(=O)/N=C2/C=C(SCC(=O)O)C(=O)c3ccccc32)cc1C	21µM*	-79%	-6%	-1%	-7%	4%
